# Laboratory results as given in PubChem BioAssay AID2315 (National Center for Advancing Translational Sciences (NCATS), 2010).
# The campaign covered roughly 290,000 compounds. About 27,000 (9.3%) were called active. The sample holds actives, similar compounds and a random draw of the others, so the mix is not that of the screen. No stated cut-off is given here; in the data, active means inhibition mostly above about 28% (no sharp cut-off); inactive means mostly below about 43%.
# Test: A qHTS for Small Molecule Inhibitors of Shiga Toxin; further: 0% is about no effect
# Settings: Vero cells, Shiga toxin protein synthesis inhibition reporter; at 38.7 µM, stronger effect = higher value
row,Compound,inhibition
1,O=C(Nc1cccc(S(=O)(=O)N2CCCCC2)c1)c1ccc2c(c1)OCO2,21.9% (inactive)
2,Cn1nnc(NC(=S)NC(=O)c2ccccc2)n1,64.6% (active)
3,CCOc1ccccc1CN1CCN(C2CCC2)CC1CCO (stereo unspecified),-4.75% (inactive)
4,CCN1CCN(Cc2c(O)ccc3c(=O)c(-c4ccc(OC)c(OC)c4)c(C(F)(F)F)oc23)CC1,21.4% (active)
5,Cc1cc(Cl)c2oc(C(=O)NC(C)c3ccncn3)c(C)c2c1 (stereo unspecified),14.6% (inactive)
6,O=C(NCN1CCN(CCO)CC1)c1cnccn1,13% (inactive)
7,O=C(CSC1=NCCS1)Nc1nc(-c2ccccc2)cs1,29.7% (inactive)
8,O=C1CCCN2N=C(SCC(=O)Nc3ccc(Br)cc3)SC2=N1,-4.09% (inactive)
9,O=C(Nc1cc2ccccc2oc1=O)C1CCCCC1,55.5% (active)
10,COc1cc(NC(=O)C2CCN(c3cnccn3)CC2)cc(OC)c1,-1.63% (inactive)
11,CSc1c(SCc2ccccc2)cnn(Cc2ccccc2)c1=O,10.6% (inactive)
12,CCN1C(=O)/C(=c2\s/c(=C3\Sc4ccccc4N3C)c(=O)n2C)N(C)C1=S,40.9% (active)
13,COc1cccc(OC)c1C(=O)Nc1ccc2c(c1)n(C)c(=O)n2C,-1.01% (inactive)
14,CC(CCn1cccn1)NC(=O)CCc1nnc(CCc2ccccc2)o1 (stereo unspecified),-10.4% (inactive)
15,CC(=O)c1cc2c(cc1NC(=O)Cn1nc(-c3ccc(F)cc3)ccc1=O)OCO2,20.6% (inactive)
16,CC(=O)c1cccc(S(=O)(=O)N2CCC(n3nnc4cc(F)ccc43)CC2)c1,7.77% (inactive)
17,Cc1nc(N)sc1N=Nc1c(C)n(C)n(-c2ccccc2)c1=O,2.84% (inactive)
18,O=C(CCl)NNc1nc(-c2ccccc2)c2cc(Cl)ccc2n1,-6.68% (inactive)
19,C/C(=N\NC(N)=S)c1ccncc1,-3.77% (inactive)
20,Cc1ccc(NC(=O)CSc2nnc(CNC(=O)c3ccccc3F)o2)cc1Cl,-10.8% (inactive)
21,CN1CCN(CCCCOc2cccc3ccccc23)CC1,29.7% (inactive)
22,O=C(Nc1cccc([N+](=O)[O-])c1)c1ccc2c(c1)OCO2,58.7% (active)
23,O=C(CCc1c[nH]c2ccccc12)NCCOc1ccccc1,44.8% (inactive)
24,Clc1ccc(-c2nc3ccccn3c2CN2CCSCC2)cc1,20.5% (inactive)

row,Compound,inhibition
1,O=C(Nc1ccc(Cl)cc1)c1ccsn1,71.9% (active)
2,CCn1c(SCC(=O)c2ccc3ccccc3c2)nnc1-c1cccs1,-3.35% (inactive)
3,COc1ccc(C2Nc3ccccc3C(=O)N2c2ccc(F)cc2)cc1Cn1nnc2ccccc21 (stereo unspecified),-5.43% (inactive)
4,COc1ccccc1N1CCN(S(=O)(=O)c2ccc3c(c2)NC(=O)CS3)CC1,16.6% (inactive)
5,Cc1ccc(/C=N/NC(=S)Nc2cccc(S(=O)(=O)N(C)C)c2)o1,40.8% (inactive)
6,CC(=O)Nc1ccc(NC(=O)CCCNC(=O)c2ccc(Cl)cc2)cc1,3.88% (inactive)
7,Cn1cncc1COC(=O)c1ccc(Cl)cc1,0.74% (inactive)
8,O=C(CSc1nnc2c(n1)[nH]c1ccccc12)NC1CCCCC1,-11% (inactive)
9,COc1ccc(N(Cc2ccc(N(C)C)cc2)C(=O)c2ccc(S(C)(=O)=O)cc2)cc1,-10.5% (inactive)
10,O=S(=O)(c1cc(Cl)ccc1Cl)N1CCN(Cc2ccco2)CC1,-10.2% (inactive)
11,O=C(Nc1cccc2ncccc12)c1ccc(-c2ccc(Cl)cc2Cl)o1,-17.2% (inactive)
12,CNc1ccc(NC(C)=O)cc1[N+](=O)[O-],-5.19% (inactive)
13,CNS(=O)(=O)c1cccc(C(=O)NC2CCCc3ccccc32)c1 (stereo unspecified),2.04% (inactive)
14,CCc1ccccc1NC(=O)CCOc1ccccc1,-7.03% (inactive)
15,O=c1c2c(nc3nc[nH]n13)CCC2,11.8% (inactive)
16,COc1ccc(S(=O)(=O)NC(C)C(=O)NCc2ccncc2)cc1Cl (stereo unspecified),-1.67% (inactive)
17,CC(=O)Nc1cccc(-c2nc3ccccc3s2)c1C,60.4% (active)
18,Nc1nc(SCC(=O)Nc2cc(C(F)(F)F)ccc2Cl)[nH]c(=O)c1NC(=O)c1ccco1,-1.11% (inactive)
19,COc1ccc(-c2cc(C(F)(F)F)nc(SCCC(=O)NCc3ccco3)n2)cc1,25.3% (active)
20,Nc1cccc(-c2cc(-c3ccccc3)nc(-c3cccc(N)c3)n2)c1,-3.83% (inactive)
21,NC(=O)C1=C[C@H](c2csc3ccccc23)C[C@H](OCc2ccc(CO)cc2)O1,24% (inactive)
22,Cc1ccc(-c2nc3ccccc3[nH]2)cc1N,106% (active)
23,CCN(Cc1ccncc1)C(=O)CCc1ccccc1,-7.55% (inactive)
24,Cc1nc2ccc(NC(=O)C(F)(F)F)cc2o1,-11.6% (inactive)

row,Compound,inhibition
1,Oc1ccc(Cl)cc1C1C=C(c2ccc3c(c2)OCO3)NC(c2c(F)cccc2Cl)N1 (stereo unspecified),68.7% (active)
2,CN(C)c1ccc(/C=N/NC(=O)C(O)c2ccc(Br)cc2)cc1 (stereo unspecified),20.6% (inactive)
3,COc1ccc(N(C)C(=O)C2CCN(S(=O)(=O)c3cccc4nsnc34)CC2)cc1,8.11% (inactive)
4,O=C(COC(=O)c1ccccc1)Nc1ccccc1Sc1ccccc1,-9.76% (inactive)
5,CNC(=O)c1cc2c(ccc3ccccc32)oc1=N,30.1% (inactive)
6,CC1C(=O)C(C)C(c2ccc(O)cc2)NC1c1ccc(O)cc1 (stereo unspecified),-9.62% (inactive)
7,CC(C)[C@H](NC(=O)N1CCn2c1nc1ccccc12)C(=O)NCCc1ccccc1,31.8% (inactive)
8,C=CCn1c(SCC(=O)NCCCO)nc2sc3c(c2c1=O)CCC3,8.99% (inactive)
9,Nc1ncc(CN2CCCC(C(=O)Nc3ccc(-c4ccco4)cc3)C2)cn1 (stereo unspecified),1.36% (inactive)
10,COc1ccccc1N(CC(=O)NC1CCCC1)C(=O)C1(C)CC(=O)N=C2C=CC(C)=CN21 (stereo unspecified),-13.3% (inactive)
11,CCOc1cc(/C=N/Nc2cc(C)nc3ccc(C)cc23)ccc1O,16.6% (inactive)
12,Brc1ccc(C2CC(c3ccccc3)=Nc3ccccc3N2)cc1 (stereo unspecified),105% (active)
13,CCN(C(=O)COC(=O)c1cc(NS(=O)(=O)c2ccc(Cl)c([N+](=O)[O-])c2)ccc1O)C1CCCCC1,-7.83% (inactive)
14,CC1CN(C(=S)SCC(=O)c2ccccc2)CC(C)O1 (stereo unspecified),94.2% (active)
15,O=S(=O)(/C=C/c1ccccc1)N1CCNCC1,-7.81% (inactive)
16,O=C1CCC([N+](=O)[O-])C(c2ccccc2Br)N1 (stereo unspecified),4.29% (inactive)
17,CN(Cc1ccccn1)Cc1nc(-c2ccc(Cl)cc2)no1,31.7% (inactive)
18,COc1ccc2c(c1OC)C(=O)c1ccccc1C2=O,16.6% (inactive)
19,CS(=O)(=O)n1nc(-c2ccccc2)nc1NCc1ccco1,7.12% (inactive)
20,CCCc1nnc(SCC(=O)N2C(C)CCCC2C)n1CC (stereo unspecified),3.99% (inactive)
21,COc1ccc(C(=O)Nc2ccccc2C(=O)N/N=C/c2ccccc2OC)cc1,89.2% (active)
22,CCOc1ccc(NC(=O)COc2ccc(S(=O)(=O)N3CCCC3)cc2)cc1,22.6% (inactive)
23,Cc1ccc(C(C)C)cc1OCC(=O)Nc1ccccc1N1CCCC1,38.7% (inactive)
24,CN1CCN(C(=O)/C(=C\c2ccc3c(c2)OCO3)NC(=O)c2cccs2)CC1,-3.92% (inactive)

row,Compound,inhibition
1,O=C(O)c1ccccc1CSc1nc2ccccc2s1,70.7% (active)
2,C/C(=N\NC(=O)c1ccc2ccccc2c1)c1cccnc1,43.1% (inactive)
3,CN1CCc2ccccc2C1Cc1ccccc1NC(=O)c1sc2ccccc2c1Cl (stereo unspecified),-2.62% (inactive)
4,COc1ccccc1CN1CCN(Cc2cc(OC)c(OC)cc2OC)CC1,7.78% (inactive)
5,CN(C(=O)COc1ncnc2c1cnn2-c1ccccc1)C1CCCCC1,20.6% (inactive)
6,Cc1cccc(NS(=O)(=O)c2ccc(-c3cnc(C4CC4)o3)cc2)c1,14.4% (inactive)
7,COc1ccc(/C(O)=C2/C(=O)C(=O)N(c3nc(C)c(C)s3)C2c2ccco2)cc1 (stereo unspecified),30.6% (inactive)
8,O=C(NCCOc1ccccc1)c1ccccc1,42.2% (inactive)
9,COc1ccc2cc(CCl)c(Cl)nc2c1,14.8% (inactive)
10,COc1ccc(/C=N/S(=O)(=O)c2ccccc2)cc1OC,-10.1% (inactive)
11,CCc1ccc(NC(=O)Cn2nnc(C(=O)NCc3ccc(OC)cc3)c2N)cc1,6.32% (inactive)
12,O=C(CSc1ccccc1)Nc1ccc(C(=O)Nc2cccc(O)c2)cc1,65.7% (active)
13,CCOC(=O)C1CCN(S(=O)(=O)c2ccc3c(c2)N(C)C(=O)CC(=O)N3C)CC1,-0.654% (inactive)
14,O=C(NCC(=O)N1CCN(c2ccccc2F)CC1)c1cccs1,26.2% (inactive)
15,CC1CCN(C2=NC(=O)/C(=C/c3cn[nH]c3-c3ccccc3)S2)CC1,-0.314% (inactive)
16,O=S(=O)(Nc1ccccc1Cl)c1cccc2nsnc12,-3.15% (inactive)
17,C=CCN(CC=C)S(=O)(=O)c1ccc(C(=O)Nc2sc3c(c2C(N)=O)CCCCC3)cc1,-0.928% (inactive)
18,CN(C)CCCN(C(=O)c1ccc(S(=O)(=O)N2CCCCCC2)cc1)c1nc2ccc(Br)cc2s1,0.697% (inactive)
19,O=C(c1ccc2ccccc2n1)N1CCN(c2ccccc2Cl)CC1,62.1% (active)
20,CC(=O)Oc1ccc(NC(=O)CCC2CCCCC2)c(C(=O)O)c1,9.77% (inactive)
21,Clc1ccc(CN2CCCCCC2)cc1Cl,-3.6% (inactive)
22,Cc1ccc(/C=N/NC(=S)NC2CCCCC2)o1,72.6% (active)
23,COc1ccc(C(=O)NCc2nnc(SCC(=O)Nc3cccc(OC)c3)o2)cc1,-4.36% (inactive)
24,COCCNC(=O)c1snc2ccc(Cl)cc12,51.4% (active)
